Reference: the supplement of paper PMC11732987, “Enantioselective OTUD7B fragment discovery through chemoproteomics screening and high-throughput optimisation” (Communications Chemistry, 2025)

Key:
Assay in all cases: log2 ratio of Biotin-Ahx-Ub-VS probe labelling (fragment/DMSO); higher = less target engagement (more negative = stronger competition), active = hit call of the paper (q ≤ 0.05, log2 ratio ≤ -1)
Details in all cases: compound concentration: 200 uM; treatment time: 3 h
USP19 = biological target: T1, USP19 (UniProt O94966)
T1 sequence (whole entry): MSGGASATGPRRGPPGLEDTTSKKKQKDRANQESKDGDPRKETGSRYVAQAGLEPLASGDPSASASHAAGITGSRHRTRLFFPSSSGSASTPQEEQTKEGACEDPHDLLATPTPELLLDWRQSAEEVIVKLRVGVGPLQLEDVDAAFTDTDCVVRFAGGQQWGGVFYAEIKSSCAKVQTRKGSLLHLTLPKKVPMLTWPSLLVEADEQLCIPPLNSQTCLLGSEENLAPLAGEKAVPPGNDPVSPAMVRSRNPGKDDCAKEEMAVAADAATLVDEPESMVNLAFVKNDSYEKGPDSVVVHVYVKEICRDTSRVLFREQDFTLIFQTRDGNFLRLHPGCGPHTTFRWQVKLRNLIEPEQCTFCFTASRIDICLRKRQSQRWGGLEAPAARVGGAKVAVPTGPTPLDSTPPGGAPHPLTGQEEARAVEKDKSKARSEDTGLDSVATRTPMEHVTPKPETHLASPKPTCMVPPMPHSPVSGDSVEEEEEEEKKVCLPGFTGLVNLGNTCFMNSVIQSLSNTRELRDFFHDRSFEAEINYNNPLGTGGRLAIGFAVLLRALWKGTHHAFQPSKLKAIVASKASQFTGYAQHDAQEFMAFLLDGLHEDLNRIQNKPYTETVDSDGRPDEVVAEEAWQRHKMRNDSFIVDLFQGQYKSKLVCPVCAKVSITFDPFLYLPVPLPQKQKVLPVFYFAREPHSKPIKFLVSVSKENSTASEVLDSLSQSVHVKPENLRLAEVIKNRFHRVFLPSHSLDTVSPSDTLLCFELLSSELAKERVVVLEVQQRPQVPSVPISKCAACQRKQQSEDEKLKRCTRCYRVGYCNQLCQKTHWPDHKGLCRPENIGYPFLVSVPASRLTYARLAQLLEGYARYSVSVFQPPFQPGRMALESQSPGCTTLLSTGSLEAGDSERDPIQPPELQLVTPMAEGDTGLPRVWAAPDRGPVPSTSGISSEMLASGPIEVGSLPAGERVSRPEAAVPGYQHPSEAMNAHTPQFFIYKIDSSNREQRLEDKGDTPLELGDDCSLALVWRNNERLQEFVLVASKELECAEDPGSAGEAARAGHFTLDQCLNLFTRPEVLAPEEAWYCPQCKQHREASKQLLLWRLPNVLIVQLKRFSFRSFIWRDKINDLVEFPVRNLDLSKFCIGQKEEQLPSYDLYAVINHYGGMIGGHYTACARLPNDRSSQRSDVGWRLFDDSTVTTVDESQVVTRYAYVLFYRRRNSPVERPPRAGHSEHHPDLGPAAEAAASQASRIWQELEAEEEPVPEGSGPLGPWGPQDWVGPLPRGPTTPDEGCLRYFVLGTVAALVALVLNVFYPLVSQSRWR
Method in brief: (§1)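 HEK293T lysate, 495 µg per sample in Tris/CHAPS/IGEPAL buffer with protease inhibitors, was treated in triplicate with fragment at 200 µM or vehicle for 3 h and then with Biotin-Ahx-Ub-VS at 0.5 µM final for 1 h. Labelled DUBs were NeutrAvidin-enriched, digested with LysC and trypsin, and run by diaPASEF LC-MS/MS. Spectronaut label-free quantities were global-median-normalised, and values are average log2 fragment/vehicle ratios by unpaired t-test on proteins with ≥2 unique peptides.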

USP24 = USP24 (UniProt Q9UPU5)
Method in brief: as §1

USP25 = biological target: T2, USP25 (UniProt Q9UHP3)
T2 sequence (whole entry): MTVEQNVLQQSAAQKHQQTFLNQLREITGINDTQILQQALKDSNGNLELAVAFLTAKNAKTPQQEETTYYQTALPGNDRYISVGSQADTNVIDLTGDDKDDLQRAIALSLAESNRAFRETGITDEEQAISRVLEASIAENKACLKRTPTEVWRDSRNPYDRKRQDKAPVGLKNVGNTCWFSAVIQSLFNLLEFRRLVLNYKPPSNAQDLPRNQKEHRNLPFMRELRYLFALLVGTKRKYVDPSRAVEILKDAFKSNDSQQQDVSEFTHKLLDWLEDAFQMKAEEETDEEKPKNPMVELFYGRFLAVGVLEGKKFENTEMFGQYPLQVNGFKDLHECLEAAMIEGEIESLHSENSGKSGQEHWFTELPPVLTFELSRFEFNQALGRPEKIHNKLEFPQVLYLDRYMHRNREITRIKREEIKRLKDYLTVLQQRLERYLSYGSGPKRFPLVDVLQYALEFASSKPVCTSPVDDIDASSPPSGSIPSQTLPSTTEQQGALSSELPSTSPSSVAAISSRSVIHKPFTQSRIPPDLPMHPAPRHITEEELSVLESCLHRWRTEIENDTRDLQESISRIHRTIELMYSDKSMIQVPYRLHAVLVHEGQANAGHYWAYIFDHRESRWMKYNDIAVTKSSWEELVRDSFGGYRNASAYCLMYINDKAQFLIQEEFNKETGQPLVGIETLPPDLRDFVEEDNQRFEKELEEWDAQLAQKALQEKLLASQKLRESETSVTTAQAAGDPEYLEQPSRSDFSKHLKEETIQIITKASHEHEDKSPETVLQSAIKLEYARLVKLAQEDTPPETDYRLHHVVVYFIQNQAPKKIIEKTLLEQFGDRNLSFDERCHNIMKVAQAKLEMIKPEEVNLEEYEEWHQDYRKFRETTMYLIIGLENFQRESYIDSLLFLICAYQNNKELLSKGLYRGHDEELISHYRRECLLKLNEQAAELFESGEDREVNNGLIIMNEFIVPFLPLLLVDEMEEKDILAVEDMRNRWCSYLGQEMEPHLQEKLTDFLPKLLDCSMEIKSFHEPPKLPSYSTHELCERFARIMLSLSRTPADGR
Method in brief: as §1

USP28 = biological target: T3, USP28 (UniProt Q96RU2)
T3 sequence (whole entry): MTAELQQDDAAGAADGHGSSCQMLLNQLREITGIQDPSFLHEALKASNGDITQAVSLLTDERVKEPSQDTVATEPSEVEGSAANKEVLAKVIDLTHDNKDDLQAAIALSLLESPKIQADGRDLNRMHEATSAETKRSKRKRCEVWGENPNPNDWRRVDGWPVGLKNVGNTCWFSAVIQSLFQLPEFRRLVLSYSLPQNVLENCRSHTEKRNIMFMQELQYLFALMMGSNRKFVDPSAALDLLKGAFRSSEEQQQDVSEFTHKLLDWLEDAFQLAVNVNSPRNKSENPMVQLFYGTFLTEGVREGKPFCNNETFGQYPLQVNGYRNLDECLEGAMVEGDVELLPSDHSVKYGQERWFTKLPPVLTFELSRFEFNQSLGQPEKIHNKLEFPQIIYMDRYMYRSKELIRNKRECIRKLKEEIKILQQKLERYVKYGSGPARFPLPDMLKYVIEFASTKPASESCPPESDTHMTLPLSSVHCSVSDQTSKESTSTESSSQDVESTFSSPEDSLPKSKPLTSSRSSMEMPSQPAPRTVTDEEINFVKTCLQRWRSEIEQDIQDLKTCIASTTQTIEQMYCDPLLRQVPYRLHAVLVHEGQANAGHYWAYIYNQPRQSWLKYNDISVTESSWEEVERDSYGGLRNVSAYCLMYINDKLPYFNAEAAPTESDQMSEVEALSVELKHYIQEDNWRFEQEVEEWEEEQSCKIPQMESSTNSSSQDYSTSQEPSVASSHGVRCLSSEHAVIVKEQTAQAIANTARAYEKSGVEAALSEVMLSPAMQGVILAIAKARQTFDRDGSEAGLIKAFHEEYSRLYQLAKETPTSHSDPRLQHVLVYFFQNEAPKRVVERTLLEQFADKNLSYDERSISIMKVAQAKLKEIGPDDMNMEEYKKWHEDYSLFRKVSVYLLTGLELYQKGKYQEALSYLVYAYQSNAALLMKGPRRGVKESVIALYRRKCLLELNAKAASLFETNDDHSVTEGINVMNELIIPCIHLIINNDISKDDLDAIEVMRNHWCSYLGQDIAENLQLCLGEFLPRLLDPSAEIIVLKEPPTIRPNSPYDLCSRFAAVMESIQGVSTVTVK
Method in brief: as §1

Measured: log2 ratio of Biotin-Ahx-Ub-VS probe labelling

Chain of USP24 (Q9UPU5 whole entry): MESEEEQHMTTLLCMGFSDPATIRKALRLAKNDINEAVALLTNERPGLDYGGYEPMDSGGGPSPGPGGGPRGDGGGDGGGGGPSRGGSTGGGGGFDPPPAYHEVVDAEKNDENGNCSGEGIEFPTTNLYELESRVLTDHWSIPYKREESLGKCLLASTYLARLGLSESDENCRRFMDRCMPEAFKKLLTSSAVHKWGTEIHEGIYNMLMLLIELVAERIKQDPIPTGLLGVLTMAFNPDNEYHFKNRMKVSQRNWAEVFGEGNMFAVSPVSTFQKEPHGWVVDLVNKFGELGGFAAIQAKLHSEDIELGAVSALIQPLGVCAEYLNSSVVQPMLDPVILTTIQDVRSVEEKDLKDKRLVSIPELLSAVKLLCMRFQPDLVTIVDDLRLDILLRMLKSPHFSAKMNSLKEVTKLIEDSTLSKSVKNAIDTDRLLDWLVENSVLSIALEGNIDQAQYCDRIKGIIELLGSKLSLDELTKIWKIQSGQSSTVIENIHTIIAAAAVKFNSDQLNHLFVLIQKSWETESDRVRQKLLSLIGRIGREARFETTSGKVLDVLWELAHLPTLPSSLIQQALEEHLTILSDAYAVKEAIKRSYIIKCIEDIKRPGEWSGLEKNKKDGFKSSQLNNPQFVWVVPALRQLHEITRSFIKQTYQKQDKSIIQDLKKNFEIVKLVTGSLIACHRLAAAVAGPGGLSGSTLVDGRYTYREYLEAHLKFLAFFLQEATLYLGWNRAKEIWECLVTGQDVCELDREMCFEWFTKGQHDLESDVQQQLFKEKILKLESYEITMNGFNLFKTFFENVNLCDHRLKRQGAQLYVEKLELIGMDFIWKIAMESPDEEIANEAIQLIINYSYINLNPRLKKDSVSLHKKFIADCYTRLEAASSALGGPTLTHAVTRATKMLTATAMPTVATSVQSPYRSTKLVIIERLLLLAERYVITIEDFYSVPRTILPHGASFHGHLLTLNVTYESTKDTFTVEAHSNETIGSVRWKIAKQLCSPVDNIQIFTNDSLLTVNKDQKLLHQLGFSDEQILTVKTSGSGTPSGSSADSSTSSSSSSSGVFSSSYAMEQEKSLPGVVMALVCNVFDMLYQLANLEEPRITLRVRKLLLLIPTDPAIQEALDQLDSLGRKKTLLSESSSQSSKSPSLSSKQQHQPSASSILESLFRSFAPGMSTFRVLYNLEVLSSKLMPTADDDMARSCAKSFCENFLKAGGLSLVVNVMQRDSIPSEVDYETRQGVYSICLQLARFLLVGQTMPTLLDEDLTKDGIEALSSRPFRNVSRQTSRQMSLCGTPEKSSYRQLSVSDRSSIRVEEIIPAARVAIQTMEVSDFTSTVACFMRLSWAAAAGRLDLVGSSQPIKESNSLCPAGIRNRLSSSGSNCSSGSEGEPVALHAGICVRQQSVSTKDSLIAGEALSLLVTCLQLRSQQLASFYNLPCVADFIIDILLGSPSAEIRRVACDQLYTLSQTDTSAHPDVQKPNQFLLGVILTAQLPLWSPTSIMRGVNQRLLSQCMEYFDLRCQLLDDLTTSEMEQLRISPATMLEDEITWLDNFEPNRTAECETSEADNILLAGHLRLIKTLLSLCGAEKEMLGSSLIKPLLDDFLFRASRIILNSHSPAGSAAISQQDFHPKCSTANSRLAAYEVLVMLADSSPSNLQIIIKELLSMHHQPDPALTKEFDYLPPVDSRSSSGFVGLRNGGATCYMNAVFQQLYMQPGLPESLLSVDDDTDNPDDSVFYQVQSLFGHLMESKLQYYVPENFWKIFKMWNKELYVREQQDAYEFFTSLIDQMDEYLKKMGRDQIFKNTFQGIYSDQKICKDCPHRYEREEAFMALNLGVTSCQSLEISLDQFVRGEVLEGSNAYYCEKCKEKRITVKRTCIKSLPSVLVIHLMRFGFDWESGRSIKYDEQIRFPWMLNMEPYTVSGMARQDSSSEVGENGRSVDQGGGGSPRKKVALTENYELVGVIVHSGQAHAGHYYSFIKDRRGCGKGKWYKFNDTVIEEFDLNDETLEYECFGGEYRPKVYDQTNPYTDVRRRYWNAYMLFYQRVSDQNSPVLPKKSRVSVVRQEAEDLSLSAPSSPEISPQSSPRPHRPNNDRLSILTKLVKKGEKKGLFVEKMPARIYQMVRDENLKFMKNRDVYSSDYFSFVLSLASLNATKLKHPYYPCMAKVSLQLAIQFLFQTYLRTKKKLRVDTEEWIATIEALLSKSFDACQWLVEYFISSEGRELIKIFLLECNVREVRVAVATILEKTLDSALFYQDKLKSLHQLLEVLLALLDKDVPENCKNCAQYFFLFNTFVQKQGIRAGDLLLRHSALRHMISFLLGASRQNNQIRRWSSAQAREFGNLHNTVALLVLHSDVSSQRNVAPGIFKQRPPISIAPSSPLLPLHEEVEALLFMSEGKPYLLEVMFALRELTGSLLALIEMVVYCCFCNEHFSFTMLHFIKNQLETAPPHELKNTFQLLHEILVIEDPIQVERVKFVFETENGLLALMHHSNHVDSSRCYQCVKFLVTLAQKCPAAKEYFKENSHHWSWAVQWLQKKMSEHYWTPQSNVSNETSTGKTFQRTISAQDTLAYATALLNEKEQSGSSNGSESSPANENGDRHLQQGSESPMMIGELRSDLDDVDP

O=C(CCl)N1CCC2(CCC(O)CC2)CC1
inactive: USP19 0.0572 | USP24 -0.133 | USP25 -0.0651 | USP28 -0.372
